# FUS yeast rescue: FUS proteinopathy suppression in yeast. AID 1347120. S. cerevisiae FUS-expressing, growth rescue, OD600, 24 h. 390,000 tested, 0.24% active. Potency, µM (titrated, usually from 76.6 µM), usual class: activators;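 further: plate controls were DMSO vehicle for no effect and reference control for full effect; nearly all actives have a fitted effect of over 55% in size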
#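 Compound concentration series was pinned onto galactose-induced FUS-expressing yeast seeded at OD 0.005. Plates sat 24hr at 30C; absorbance at 600 nm gave growth. DMSO served as background control.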
# aSyn yeast inh: rescues yeast growth from alpha-synuclein toxicity | Yeast expressing alpha-synuclein, growth rescue, BacTiter-Glo, 24 h | Potency, µM (series often up to 46.1 µM), without a hit: top-dose growth rescue (activation), actives largely listed as activators | 370,000 tested, 0.14% active; further: % of control where 0% means no effect; nearly all actives have a fitted effect of over 65% in size
#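 Screening used galactose-induced yeast with toxic alpha-synuclein levels, exposed to compound for 24 hr at 30 deg C. Cell growth, read with BacTiter-Glo luminescence, gave the measured signal.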
# TDP-43 yeast inh: TDP-43 toxicity inhibition in yeast; TDP-43 expressing yeast growth rescue, BacTiter-Glo, 24 h; Potency, µM (series often up to 46.1 µM), for the others: top-dose growth rescue (activation), most hits filed as activators; 410,000 tested, 1.8% active; AID 652104; further: % of control where 0% means no effect; nearly all actives have a fitted effect of over 50% in size
#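 Luminescence from BacTiter-Glo reports growth of TDP-43-expressing yeast after 24 hr at 30 deg C with compound. Cells were raffinose-pregrown to mid-log, then seeded in galactose medium at OD600=0.02.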
# Mito fusion yeast: inhibitors of mitochondrial division or activators of mitochondrial fusion; S. cerevisiae fusion-defective mutant growth rescue, CellTiterGlo 48 h; Potency, µM (series often up to 46.1 µM), for inactives: top-dose growth rescue (activation), actives largely listed as activators; 320,000 tested, 0.23% active; AID 485298; further: % of control where 0% means no effect; nearly all actives have a fitted effect of over 45% in size
#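 Growth-rescue viability read-out: after 48 h at the non-permissive 37C in glycerol/ethanol YPEG, yeast mitochondrial fusion mutants are measured by CellTiterGlo luminescence; compounds (23 nl pinned per well) restoring growth score as division inhibitors or fusion activators.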
# Abeta yeast res: restores growth of yeast expressing A-beta42 peptide; yeast expressing A-beta42, growth rescue, OD600, 48 h; response scale: 0% DMSO, 100% iron-clioquinol control; Potency, µM (series often up to 46.1 µM), usual class: activators; 410,000 tested, 0.063% active; further: nearly all actives have a fitted effect of over 55% in size
#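 Yeast A-beta toxicity model in growth medium with pinned compounds, 48 h at 30 C; growth read as absorbance at 600 nm. Normalized to FeCl3/clioquinol equimolar mix (positive) and DMSO (negative).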
# Starred values were filed as active, the others as inactive; i = inactive; ? = inconclusive; . = no result given; [ ] = dose if it differs, or a comment. Shown are actives, neighbours in structure and some others; about 2.2% of the full set was active somewhere. The call rests on the fitted dose curve; in most records, active means well fitted curve in the direction sought with a large enough effect; inconclusive means small, poorly fitted or top-dose-only effect, or another doubt; inactive means no such curve, though single readings can be large; an effect the other way counts as inactive or inconclusive. Potency means the concentration at half of the fitted maximal effect.
SMILES,FUS yeast rescue,aSyn yeast inh,TDP-43 yeast inh,Mito fusion yeast,Abeta yeast res
CCOc1cccc2sc(N(Cc3cccnc3)C(=O)c3ccc(C#N)cc3)nc12,i,.,-3%,.,i
Fc1ccc(CNc2ncnc3onc(-c4ccc(F)cc4)c23)cc1,i,1%,13µM*,.,i
Cc1cccc(-n2ccnc2SCC(=O)Nc2ccccc2C(F)(F)F)c1,i,3%,3%,.,i
O=C(Cn1cnc2onc(-c3ccc(F)cc3)c2c1=O)N1CCN(c2ccc(F)cc2)CC1,i,?,35µM*,.,i
O=C(N/N=C/c1cc(Br)ccc1O)c1ccccc1Cl,i,10µM*,14µM*,11%,i
Cc1ccc(-c2ccc(/C=N/O)o2)cc1[N+](=O)[O-],i,-19%,13µM*,-2%,i
COC(=O)C[C@H]1CC[C@H]2[C@H](COc3ccc(NS(=O)(=O)c4cccc(F)c4)cc3C(=O)N2C)O1,i,.,.,.,.
COc1ccc(CSCCNC(=S)Nc2ccccc2)cc1Cl,i,4%,20µM*,-12%,?
Cc1c(C#N)c(NC(=O)COC(=O)c2cc(Cl)c3c(c2)OCCCO3)n(Cc2ccco2)c1C,.,1%,.,.,.
C[C@H](CO)N1C[C@H](C)[C@@H](CN(C)C(=O)Nc2ccc3c(c2)OCO3)Oc2c(NC(=O)Nc3ccc(C(F)(F)F)cc3)cccc2C1=O,22µM*,-12%,4%,.,i
Cc1ccc2c(c1)C1CS(=O)(=O)N(C3CCCC3)C(=O)N1C2 (stereo not given),i,.,.,.,.
CC1(C)C=Cc2ccc(O)c(C(=O)/C=C/c3ccccc3)c2O1,i,.,.,.,.
Cc1ccc(NC(=O)C2CCCN(c3nnc(-n4cccc4)s3)C2)cc1C (stereo not given),i,.,.,.,.
N#Cc1nc(-c2cccs2)oc1NCc1ccc2c(c1)OCO2,i,1%,28µM*,?,i
COC(=O)[C@@]12C[C@@H](CC(=O)NCc3ccc(OC)c(OC)c3)C(=O)N(Cc3ccc4c(c3)OCO4)C1=CCC(C)(C)C2,13µM*,-1%,-2%,.,i
O=C(CSc1nccn1-c1cccc(Cl)c1)Nc1cccc2ccccc12,i,.,16µM*,.,i
Nc1nc(Cl)cc(N2CCC(c3cc(-c4ccc(Cl)cc4Cl)n[nH]3)CC2)n1,13µM*,17%,-51%,-21%,i
Cn1c(/C=C/c2ccccc2)nc2ccccc2c1=O,i,-13%,?,?,i
COC(=O)c1sc2cccc(F)c2c1S(=O)(=O)N1CCN(c2ccc(C)cc2C)CC1,i,.,17%,.,i
CO/N=C/c1ccc(Sc2ccccc2N)c([N+](=O)[O-])c1,i,7%,20µM*,12%,?
Brc1cccc(-c2nc3ccc(Br)cn3c2Cc2ccccc2)c1,i,-8%,28µM*,.,i
O=C(NN=C1c2ccccc2-c2ccccc21)c1ccccc1,i,-4%,17%,2%,i
CCc1ccc2nc(N(Cc3cccnc3)C(=O)Cc3ccccc3)sc2c1,i,.,28µM*,.,i
Cc1ccccc1NC(=O)C1C2C=CC(C3CC23)C1C(=O)O (stereo not given),i,0%,11µM*,-11%,i
CN1C(=S)N(c2cccnc2)C(=O)/C1=C\c1ccc(N(C)C)cc1,?,-11%,-10%[9.22 µM],5%,i
CN(Cc1ccccc1)c1ccc(/C=C/c2sc3ccccc3[n+]2C)cc1,.,-3%,.,.,.
C(=C/c1nccc2c1[nH]c1ccccc12)/c1ccc2c(c1)OCO2,i,13%,10µM*,2%,i
CCOC(=O)c1c(COc2ccccc2)oc2ccc(O)cc12,i,-1%,19%,26%,i
COc1ccc(N2CCN(C(=O)Cc3noc4ccc(C)cc34)CC2)cc1,i,.,11µM*,.,i

# Assay outcomes as filed in PubChem.
